Bioassay records (PubChem BioAssay)
The list is not random: actives were taken first. Their share in the collection is about 15%.
RORg inh – blocks mouse ROR gamma transcriptional activity; P51450; Drosophila S2 Gal4-RORgamma UAS-luciferase reporter, 20 h; Potency, µM (doses to about 53.6 µM), for the others: at the top dose activity change, negative = inhibition, hits mostly inhibitors; 5.4% of 310,000 active; also: nearly all actives have a fitted effect of over 60% in size
Target sequence (P51450 whole entry, looked up, the tested form may be a part): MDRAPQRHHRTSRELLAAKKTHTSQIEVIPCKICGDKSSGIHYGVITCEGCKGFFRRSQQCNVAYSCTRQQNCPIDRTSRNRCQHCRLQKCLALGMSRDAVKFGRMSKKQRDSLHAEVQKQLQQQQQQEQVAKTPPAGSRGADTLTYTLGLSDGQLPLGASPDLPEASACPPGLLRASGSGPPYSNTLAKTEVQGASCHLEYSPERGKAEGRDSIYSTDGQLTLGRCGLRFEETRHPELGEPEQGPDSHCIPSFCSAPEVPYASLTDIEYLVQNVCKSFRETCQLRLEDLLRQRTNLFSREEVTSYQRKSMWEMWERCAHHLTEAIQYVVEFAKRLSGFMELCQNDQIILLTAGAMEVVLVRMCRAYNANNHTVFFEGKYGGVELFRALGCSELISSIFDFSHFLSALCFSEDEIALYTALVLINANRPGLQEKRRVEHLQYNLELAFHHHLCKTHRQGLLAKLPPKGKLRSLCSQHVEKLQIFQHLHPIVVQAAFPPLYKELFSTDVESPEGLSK
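In this cell-based reporter format, copper sulfate (700 uM final) drives Gal4–ROR gamma fusion expression from a metallothionein promoter in Drosophila Schneider cells; compounds preincubated 1 hr, reporter read after 20 hr at ambient temperature.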
VP16 counter – inhibits Gal4-VP16 luciferase reporter, ROR gamma counter-screen | Potency, µM (highest dose often 53.6 µM), for inactives: top-dose activity, negative = inhibition, actives largely listed as inhibitors | 3.5% of 310,000 active | Drosophila S2 Gal4-VP16 UAS-luciferase, luminescence, 20 h;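 also: Gal4-VP16 expression switched on by copper sulfate through the metallothionein promoter; nearly all actives have a fitted effect of over 50% in size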
ELG1 DNA repair – ELG1-dependent DNA repair inhibition | HEK293T ELG1-luciferase reporter, luminescence, 16 h; DNA damage induced by 5-fluorouridine | Potency, µM (series often up to 46.1 µM), for inactives: top-dose activity change, negative = inhibition, usual class: inhibitors | 2.3% of 330,000 active | AID 504467; also: nearly all actives have a fitted effect of over 55% in size
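DMSO vehicle served as the neutral condition. Each well held 2,000 cells given 5-fluorouridine plus compound; after 16 hr at 37 °C/5% CO2, ONE-Glo was added and luciferase measured 30 min later.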
DT40 TDP1 no CPT – qHTS for Inhibitors of human tyrosyl-DNA phosphodiesterase 1 (TDP1): qHTS in cells in absence of CPT. DT40 Tdp1-/- hTDP1 cells, no CPT, ATP luminescence, 48 h. Potency, µM (top dose mostly 46.2 µM), inactives show at the highest dose activity change, negative = growth inhibition, actives largely listed as inhibitors. 15% of 420,000 active; also: nearly all actives have a fitted effect of over 55% in size
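Chicken DT40 Tdp1-/- cells stably complemented with human TDP1 were seeded at 400 cells/well with DMSO in place of 20 nM camptothecin. After compound pinning, cells grew at least 48 hr at 37 °C; viability read by CellTiter-Glo luminescence.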
12-LOX inh – blocks human arachidonate 12S-lipoxygenase; purified 12hLO, xylenol orange hydroperoxide absorbance; Potency, µM (series often up to 108 µM), for inactives: at the top dose activity change, negative = inhibition, most hits filed as inhibitors; 1.1% of 580,000 active; P18054
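Hydroperoxide product was detected by ferrous iron/xylenol orange as the 573 to 405 nm absorbance ratio. Arachidonic acid at 40 uM (final) was turned over for 30 min at room temperature by 150 nM human 12hLO, pH 7.0 Hepes buffer, after 15 min compound preincubation.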
TDP1 cell CPT – DT40-hTDP1 cell growth loss with CPT; chicken DT40 Tdp1-/-;hTDP1 cells + 20 nM CPT, ATP luminescence, 48 h; Potency, µM (doses to about 46.2 µM), for the others: top-dose activity change, negative = growth inhibition, usual class: inhibitors; 12% of 420,000 active; AID 686979; also: nearly all actives have a fitted effect of over 55% in size
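Cell growth measured by CellTiter-Glo luminescence after a minimum 48 h, 37 C compound exposure with 20 nM CPT in Tdp1-knockout DT40 cells stably expressing hTDP1, seeded 400/well; qHTS titration format.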
* hit, by the source's call; i = inactive; ? = inconclusive; . = not tested or not shown; [ ] = dose if it differs, or a comment. Calls follow the shape of the dose curve; as a rule, active = well fitted curve in the direction sought with a large enough effect; inconclusive = small, poorly fitted or top-dose-only effect, or another doubt; inactive = no such curve, though single readings can be large; an effect the other way counts as inactive or inconclusive. % is scaled to controls: 0 for no effect and ±100 for the full control effect; potency is read from the fitted curve at half-maximal effect.

SMILES	RORg inh	VP16 counter	ELG1 DNA repair	DT40 TDP1 no CPT	12-LOX inh	TDP1 cell CPT
Cn1c(=O)[nH]c(=O)c2c1nc(N1CCCC1)n2CCCSc1nnnn1-c1ccccc1	18%	-16%	?	16µM*	-20%	21µM*
COc1ccc(C)cc1NC(=O)c1nn(-c2ccccc2)cc1OC	-44%	-12%	?	21µM*	-17%	?
CC(C)CN1CCC(=O)N([C@H](CSc2ccc(Br)cc2)Cc2ccccc2)CC1	35%	-5%	-15%	18µM*	-5%	15µM*
Cc1c(C(=O)NCc2ccc(F)cc2)oc2ccc(S(=O)(=O)N3CCCCC3)cc12	.	.	.	?	?	23µM*
CC(C)n1c(CN2CCN(C(=O)c3ccco3)CC2)nc2c1c(=O)n(C)c(=O)n2C	27%	?	1%	?	4%	?
COC(=O)CNc1nc(-c2ccccc2F)nc2ccccc12	-3%[0.365 µM]	.	?	?	-5%	-28%
C=CCSc1nc(N)c(C(=O)Nc2ccccc2)cc1C#N	-36%	-26%	-2%	-20%	0%	-22%
COC(=O)Cn1c(CN2CCN(c3ccccc3)CC2)nc2c1c(=O)n(C)c(=O)n2C	.	.	.	.	-58%	.
CC(C)CC(c1nnnn1Cc1ccco1)N1CCN(c2cccc(Cl)c2)CC1 (centres undefined)	34%	6%	?	16µM*	?	?
Cc1cc(Nc2cccc(Cl)c2)nc(N2CCOCC2)n1	28%	-6%	?	?	-18%	15µM*
CC(C)CNS(=O)(=O)c1cc(C(=O)N2CC(C)OC(C)C2)c(Cl)cc1Cl (centres undefined)	-4%	0%	3%	23µM*	0%[57.4 µM]	?
Cc1cccc(-c2ocnc2C(=O)Nc2cccc(C)c2C)c1	.	.	.	.	-1%	.
COc1cc2[nH]c(=O)n(CCCCCC(=O)N3CC=C(c4ccccc4)CC3)c(=O)c2cc1OC	22%	-24%	8.2µM*	16µM*	0%	26µM*
CCCC(=O)Nc1nc(-c2ccc3c(c2)CCN3S(C)(=O)=O)cs1	25%	-11%	?	23µM*	-40%	?
Cc1cccc(OCCC(=O)OC(C)C(=O)Nc2ccc(S(N)(=O)=O)cc2)c1 (centres undefined)	.	.	.	.	38%	.
COc1cc(C(C(=O)NC2CCCCC2)N(C(=O)Cc2c[nH]c3ccccc23)c2ccc(C)cc2)cc(OC)c1OC (centres undefined)	-7%[10 µM]	-6%	?	26µM*	-9%	23µM*
CC(C)N(C(=O)CSc1ccc(S(=O)(=O)N2CCCCC2)cn1)C(C)C	.	.	-13%	-27%	0%	16µM*
C#CCn1c(=NC(=O)CSC(C)=O)sc2cc(F)ccc21	2.5µM*	-29%	10%	21µM*	.	10µM*
CCC(CC)CN1CCC2(CC1)CC1C(=O)N(CC)C(=O)N1C2 (centres undefined)	.	.	.	.	15%	.
CCCCNC(=O)CN1CCN(Cc2nc3ccccc3o2)CC1	.	.	.	.	100%	.
COC(=O)c1ccccc1NC(=O)Cn1cnc2c(cnn2-c2ccccc2)c1=O	3%	-16%	-4%	-15%	-19%	7%
COC(=O)c1sc(N)c(C(=O)OC)c1Cn1ncc(Cl)c(Cl)c1=O	?	13µM*	-22%	15µM*	1%	23µM*
C[C@]1(CO)[C@H]2Cc3sc(NC(=O)c4ccc(F)cc4)nc3[C@@H](CC(=O)NCc3ccccc3)[C@]2(C)CC[C@H]1O	.	.	.	.	59%	.
O=C(Nc1cc(Cl)ccc1O)c1cc(-c2ccc3c(c2)OCO3)on1	.	.	.	2%	?	-5%
CCC(=NNC(=O)c1ccc2c(c1)nc(C)n2CC)c1cc(F)ccc1O	.	.	?	12µM*	0%	13µM*
SMILES	RORg inh	VP16 counter	ELG1 DNA repair	DT40 TDP1 no CPT	12-LOX inh	TDP1 cell CPT
CC(=O)Nc1ccc(/C=C(\C#N)C(=O)NC2CCCCC2C)cc1 (centres undefined)	7%	0%	-1%	?	1%	-1%
CCC(NC(=S)NC1CCCCC1)c1ccc(C(C)C)cc1 (centres undefined)	1.8µM*	2.5µM*	-3%	.	?	.
O=C(c1ccc(C2CCCNC2)cc1)N1CCC(Oc2cccc(F)c2)CC1 (centres undefined)	.	.	.	.	3%	.
O=C(CCSc1ccccc1Cl)OCC(=O)c1ccc(C2CCCCC2)cc1	.	.	.	.	-3%	.
O=C(Nc1ccc(-n2cncn2)nc1)C1CCCCC1	.	.	.	.	-1%	.
O=C(CCCCn1c(=S)[nH]c2ccsc2c1=O)NCc1ccc2c(c1)OCO2	14µM*	-21%	-8%	18µM*	?	?
C/C(=N\OC(=O)c1ccccc1Br)c1ccc(C)cc1	.	.	.	.	4%	.
COC(=O)C1=C(C)N(Cc2ccccc2)C(=NCCc2cccnc2)N[C@H]1c1ccccc1	-3%	0%	-14%	21µM*	.	12µM*
CC(=O)Nc1cc(NCC(=O)NC2(C#N)CCCCC2)ccc1F	.	.	.	.	-23%	.
COc1ccc(CCN(C)Cc2c(O)ccc3cc(Br)ccc23)cc1OC	2%	-15%	-2%	-23%	18µM*	?
OCC1(CN2CCCC2)CCN(C/C=C/c2ccccc2)CC1	.	.	.	.	24%	.
Cc1nc2cc(NS(=O)(=O)c3cc(Cl)cc(Cl)c3)ccc2o1	.	.	.	.	-27%	.
CC(=O)c1c(C)[nH]c(C(=O)Nc2cccc(C(F)(F)F)c2)c1C	?	-2%	?	21µM*	-9%	?
C[C@H](C(=O)N(C)CCC#N)C1CC[C@@]2(C)Cc3sc(NC(=O)C4CC4)nc3[C@@H](C)[C@@H]2[C@H]1O (some centres undefined)	.	.	.	.	15%	.
Nc1ccccc1C(=O)NCCCN1CCN(c2cccc(Cl)c2)CC1	.	.	.	-22%	i	-14%
COc1ccc(-c2cc(C3CCN(c4ccc(C(C)=O)cc4[N+](=O)[O-])CC3)[nH]n2)cc1	?	?	?	5.2µM*	-16%	5.8µM*
C/C(=N\OCC(=O)N/N=C/c1ccc(C)cc1O)c1cccs1	0.5µM*	2.8µM*	-17%	4.1µM*	35%	4.6µM*
O=[N+]([O-])c1ccc(CSc2ccc(S(=O)(=O)N3CCCCCC3)cn2)cc1	.	.	-19%	16µM*	-2%	23µM*
CC(C)C(=O)Nc1ccccc1C(C)C	.	.	.	.	25%	.
O=C(N/N=C/c1cc(Br)cc(Br)c1O)c1cccc(S(=O)(=O)N2CCOCC2)c1	-22%	-1%	?	3.7µM*	0%	3.7µM*
CCOC(=O)[C@]12CCCC=C1N(Cc1ccco1)C(=O)[C@H](CC(=O)NCCCCc1ccccc1)C2	.	.	.	?	?	23µM*
N=c1c(C(=O)NC2CCCCC2)cc2c(=O)n3ccccc3nc2n1CCc1ccccc1	29%	3%	?	21µM*	-24%	?
